# Measurements reported in PubChem BioAssay.
# Experiment: MRP1 drug-resistance reversers in H69AR cells – cell-based, doxorubicin co-treatment, pilot screen (AID 601)
# Conditions: H69AR cells, CellTiter-Glo, 72 h; compound alone cytotoxicity; at 10 µM
row,Structure (SMILES),viability
1,CCCCC(=O)NCCc1cc2c(C)ccc(C)c2[nH]c1=O,85.1%
2,CN1CCN(C2=C(Cl)C(=O)N(c3cccc(Cl)c3)C2=O)CC1,85%
3,Cc1ccc(Cn2c(=O)c3ccccc3n3c(CCC(=O)O)nnc23)cc1,98.9%
4,COc1cc(/C=N/n2cnnc2)ccc1OCC(=O)N1CCOCC1,93%
5,CCC(C)C(=O)Nc1nc2c(s1)C(=O)CC(C)(C)C2 (stereo not given),89.5%
6,O=C(C(Cc1ccccc1)n1cccc1)N1CCCCCC1 (stereo not given),95.6%
7,Cc1ccc(NC(=O)c2cc(-c3ccc(C)o3)nc3ccccc23)nc1,4.86%
8,Cc1cccc(-n2ncc3c(NCCCn4ccnc4)ncnc32)c1,88.6%
9,Cc1ccc(CNC(=O)C2CCCN(S(=O)(=O)c3cnc[nH]3)C2)cc1 (stereo not given),106%
10,CCCN1CCN(CCCNC(=O)Cn2ncc3c4ccccc4n(C)c3c2=O)CC1,102%
11,CN(C)c1cc(NC(=O)CN2CCOCC2)c2ccccc2n1,85.8%
12,CN(C)S(=O)(=O)c1ccc2c(c1)c(=O)c(C(=O)NCCCN1CCCCCC1)cn2C,102%
13,CC(C)c1ccc(C(O)c2cnc(C(C)C)n2C)cc1 (stereo not given),88.1%
14,CCN(CC)C(=O)c1ccc(CS(=O)(=O)c2ccc(OC)cc2)o1,87.8%
15,COc1ccc2c(c1)CCc1cc(C(=O)N3CCN(c4ccc(N5CCOCC5)nn4)CC3)sc1-2,63.7%
16,COc1ccc(-c2[nH]c(-c3cccc(OC)c3)nc2SCC(=O)NCc2ccco2)cc1,71%
17,CCSc1nnc(N2C(=O)CC(c3ccsc3)C3=C2CC(C)(C)CC3=O)s1 (stereo not given),89%
18,CC1=C(C(=O)Nc2cccnc2)C(c2ccc(C(C)C)cc2)n2ncnc2N1 (stereo not given),97.8%
19,CCCCN=CC1=C(O)C(C(=O)OC)C(C)(C)CC1=O (stereo not given),91.4%
20,O=C1c2ccccc2C(Nc2cccnc2)N1Cc1ccccc1Cl (stereo not given),86.3%

row,Structure (SMILES),viability
1,CC(=O)NC(CCS(C)(=O)=O)C(=O)Nc1cccc(C)c1 (stereo not given),94.1%
2,Cc1ccc(N2CCN(S(=O)(=O)N(C)C)CC2)c(C)c1,83.5%
3,CCOc1ccc(NC(=O)CCN2CCN(c3ccccc3)CC2)cc1,82.5%
4,CCOC(=O)C1=C(C)Nc2nnnn2C1c1ccc(OC)c(Br)c1 (stereo not given),93.3%
5,CC(C)c1nnc(NC(=O)Cc2cccs2)s1,96.7%
6,Cc1ccnc(NC(=O)C2CCC(CNc3c(N4CCCC4)c(=O)c3=O)CC2)c1 (stereo not given),90.2%
7,CCN(CCCNS(=O)(=O)c1ccc2c(c1)oc(=O)n2C)c1cccc(C)c1,90.1%
8,O=C(NCC1CCCO1)C1CCN(S(=O)(=O)c2cccc3cccnc23)CC1 (stereo not given),101%
9,CCn1c(C(=O)N2CCC(C(=O)N3CCN(c4ccccn4)CC3)CC2)cc2sccc21,87.1%
10,O=C(O)COc1ccc(S(=O)(=O)NCCc2ccccc2)cc1,106%
11,CCOC(=O)N1CCN(C(=O)c2ccc(CS(=O)(=O)c3c(Cl)cccc3Cl)o2)CC1,96.5%
12,CNC(=O)c1ccsc1NC(=O)c1ccccc1,80.8%
13,CSc1nc2ccccc2c(=O)n1N,97.5%
14,CCN1CCN(C(c2cccs2)C(C)NC(=O)c2ccccc2)CC1 (stereo not given),87.3%
15,CC(Sc1nc(-c2ccccc2)cc(C(F)(F)F)n1)C(=O)N1CCCC1 (stereo not given),88.8%
16,CCOc1cccc(-c2nnc3n2N=C(c2cc(OC)ccc2OC)CS3)c1,13.5%
17,COc1cc(NC(=O)C2CCCN2S(=O)(=O)c2cccc3cccnc23)cc(OC)c1OC (stereo not given),82.2%
18,CCOC(=O)c1ccc(-n2c(C)nc3c(cnn3-c3ccccc3C)c2=O)cc1,98.1%
19,O=C(Nc1c(C(=O)NCc2ccco2)cnn1-c1ccccc1)c1ccc(F)cc1,96.9%
20,O=C(NCCC1=CCCCC1)C1CCN(S(=O)(=O)c2cccc3cccnc23)CC1,97%
